Source: PubChem BioAssay (NCI)
This is part of a sample that, as a whole, favours compounds with a hit. Of some 79,000 tested, about 15% had one in any assay. Active and inactive are the calls of the source. Cut-off read from the data, not from the text of the source: active = growth inhibition above about 70%; inactive = the rest.

Legend:
[1] = NCI Yeast Anticancer Drug Screen. Data for the rad50 strain (AID 155);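 note: 0% = growth of vehicle-only cultures of the same strain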; conditions: S. cerevisiae rad50 strain growth inhibition, stronger effect = higher value
How it was run: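 Yeast carrying a defined DNA repair defect were exposed to test compounds, and growth was compared with vehicle-treated controls to give percent inhibition.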

[2] = NCI Yeast Anticancer Drug Screen. Data for the mec2-1 strain (AID 157); conditions: S. cerevisiae mec2-1 strain, stronger effect = higher value
How it was run: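 Cells of the genetically defined mec2-1 yeast strain are incubated with test compound. Inhibition of growth is calculated against vehicle-treated controls.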

[3] = NCI Yeast Anticancer Drug Screen. Data for the sgs1 mgt1 strain (AID 161);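 note: 0% = growth of cultures given vehicle only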; conditions: S. cerevisiae sgs1 mgt1 strain, stronger effect = higher value
How it was run: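 Inhibition of yeast growth, normalised to vehicle-treated controls, is reported for a strain bearing genetic alterations in DNA damage repair.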

[4] = NCI Yeast Anticancer Drug Screen. Data for the cln2 rad14 strain (AID 165);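 note: 0% = growth equal to vehicle treated cultures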; conditions: S. cerevisiae cln2 rad14 strain, stronger effect = higher value
How it was run: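 The screen exposed genetically defined yeast (cln2 rad14) to test compounds and scored growth inhibition relative to vehicle-treated controls.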

[5] = NCI Yeast Anticancer Drug Screen. Data for the bub3 strain (AID 167); conditions: S. cerevisiae bub3 mutant strain, stronger effect = higher value
How it was run: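 Compounds were applied to a genetically altered yeast strain carrying a cell-cycle control defect. Growth inhibition was scored against vehicle-treated controls.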

[6] = NCI Yeast Anticancer Drug Screen. Data for the mlh1 rad18 strain (AID 175); conditions: S. cerevisiae mlh1 rad18 strain growth inhibition, stronger effect = higher value
How it was run: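 Compound-treated yeast growth, normalised to vehicle controls. Strain bears defined DNA repair mutations.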

[7] = at 5.0 µM (retest, dose inferred, filed as 0.5)
[8] = at 50.0 µM (retest, dose inferred, filed as 5.0)

Measured: growth inhibition

COC(=O)C(CCC(=O)Cc1ccccc1)N1C(=O)c2ccccc2C1=O (configuration not stated)
inactive: [1]; [7] 6% | [1]; [8] 67% | [1]; at 50.0 µM 70% | [2]; [7] 1% | [2]; at 50.0 µM 56.9% | [3]; [7] 16% | [4]; [7] 10% | [4]; [8] 43% | [4]; at 50.0 µM 1.4% | [5]; [7] 8% | [6]; [7] 16%
active: [2]; [8] 91% | [3]; [8] 87% | [3]; at 50.0 µM 81.6% | [5]; [8] 86% | [5]; at 50.0 µM 76% | [6]; [8] 89% | [6]; at 50.0 µM 88%

COc1ccc2c(c1)Cc1cc(NC(=O)N(CCCl)N=O)ccc1-2
inactive: [1]; [7] -2% | [2]; [7] 2% | [2]; at 50.0 µM 55.9% | [3]; [7] 3% | [4]; [7] -5% | [4]; [8] 49% | [4]; at 50.0 µM -0.85% | [5]; [7] -11% | [5]; [8] 41% | [5]; at 50.0 µM 22.9% | [6]; [7] 28%
active: [1]; [8] 85% | [1]; at 50.0 µM 90.2% | [2]; [8] 88% | [3]; [8] 77% | [3]; at 50.0 µM 89.2% | [6]; [8] 94% | [6]; at 50.0 µM 95.6%

O=C1CSC(Cc2nc3ccccc3[nH]2)=N1
active: [1]; [8] 79% | [1]; at 50.0 µM 76.7% | [2]; [8] 79% | [2]; at 50.0 µM 79.5% | [3]; [8] 87% | [3]; at 50.0 µM 73% | [5]; [8] 71% | [5]; at 50.0 µM 77.8% | [6]; [8] 90% | [6]; at 50.0 µM 74.9%
inactive: [1]; [7] 30% | [2]; [7] 26% | [3]; [7] 44% | [4]; [7] 36% | [4]; [8] 55% | [4]; at 50.0 µM 69% | [5]; [7] 22% | [6]; [7] 48%

Oc1c(Cl)c(Cl)c(O)c2c1CCCC2
active: [1]; [8] 98% | [1]; at 50.0 µM 99.3% | [2]; [8] 99% | [2]; at 50.0 µM 99.5% | [3]; [8] 99% | [3]; at 50.0 µM 99.2% | [4]; [8] 99% | [4]; at 50.0 µM 98.9% | [5]; [8] 98% | [5]; at 50.0 µM 99.5% | [6]; [7] 78% | [6]; [8] 99% | [6]; at 50.0 µM 99.4%
inactive: [1]; [7] 46% | [2]; [7] 67% | [3]; [7] 69% | [4]; [7] 14% | [5]; [7] 65%

CC(=O)C(C(=N)C#N)C(=O)Nc1ccccc1 (configuration not stated)
inactive: [1]; [7] 1% | [1]; [8] 10% | [1]; at 50.0 µM -6.9% | [2]; [7] 2% | [2]; [8] -12% | [2]; at 50.0 µM -34.5% | [3]; [7] -8% | [3]; [8] 7% | [3]; at 50.0 µM -22.7% | [4]; [7] -14% | [4]; [8] -2% | [4]; at 50.0 µM 33.6% | [5]; [7] 6% | [5]; [8] -2% | [5]; at 50.0 µM -44% | [6]; [7] 0% | [6]; [8] 6% | [6]; at 50.0 µM -15.2%

CCCCCCCCCCCCCCCC[n+]1ccc(/C=C/c2ccccc2)cc1
inactive: [4]; [7] 46%
active: [1]; [7] 75% | [1]; [8] 95% | [1]; at 50.0 µM 98.4% | [2]; [7] 100% | [2]; [8] 96% | [2]; at 50.0 µM 98.8% | [3]; [7] 99% | [3]; [8] 98% | [3]; at 50.0 µM 98.5% | [4]; [8] 94% | [4]; at 50.0 µM 97.8% | [5]; [7] 88% | [5]; [8] 97% | [5]; at 50.0 µM 97.8% | [6]; [7] 99% | [6]; [8] 98% | [6]; at 50.0 µM 97.7%

N#CC(C#N)=C/C=C/c1c(Cl)cccc1Cl
active: [1]; at 50.0 µM 71.2% | [3]; [8] 78% | [4]; at 50.0 µM 76.8% | [5]; [8] 79%
inactive: [1]; [7] 7% | [1]; [8] 41% | [2]; [7] 15% | [2]; [8] 58% | [2]; at 50.0 µM 46.9% | [3]; [7] 11% | [3]; at 50.0 µM 58.9% | [4]; [7] 29% | [4]; [8] 68% | [5]; [7] 25% | [5]; at 50.0 µM 69.6% | [6]; [7] 8% | [6]; [8] 66% | [6]; at 50.0 µM 57.1%

COC(=O)C1C(=O)CC(c2ccccc2)C1c1ccccc1 (configuration not stated)
inactive: [1]; [7] 2% | [1]; [8] -4% | [1]; at 50.0 µM 6.5% | [2]; [7] 1% | [2]; [8] -3% | [2]; at 50.0 µM -6.25% | [3]; [7] -1% | [3]; [8] -4% | [3]; at 50.0 µM -7.85% | [4]; [7] 0% | [4]; [8] -5% | [4]; at 50.0 µM 15.8% | [5]; [7] 7% | [5]; [8] 10% | [5]; at 50.0 µM 1.2% | [6]; [7] 0% | [6]; [8] -3% | [6]; at 50.0 µM -0.75%

O=C(NC1CCN(Cc2ccccc2)CC1)c1ccccc1I
inactive: [1]; [7] 48% | [2]; [7] 38% | [2]; [8] 50% | [2]; at 50.0 µM 39.9% | [5]; [7] 59% | [5]; [8] 64%
active: [1]; [8] 73% | [1]; at 50.0 µM 74.3% | [3]; [7] 80% | [3]; [8] 81% | [3]; at 50.0 µM 82.6% | [4]; [7] 83% | [4]; [8] 82% | [4]; at 50.0 µM 81% | [5]; at 50.0 µM 74% | [6]; [7] 73% | [6]; [8] 76% | [6]; at 50.0 µM 80.8%
